# Bioassay records as filed in PubChem BioAssay.
# Hits are enriched below; roughly 12% of the tested compounds scored in any of these assays.
# G9a inh = qHTS Assay for Inhibitors of Histone Lysine Methyltransferase G9a | Histone-lysine N-methyltransferase EHMT2 (Homo sapiens), Q96KQ7 | G9a H3K9 monomethylation, AlphaScreen, 2 h | Potency, µM (titrated, usually from 102 µM), for the others: top-dose activity, negative = inhibition, hits mostly inhibitors | actives 8.8% (n = 350,000) | AID 504332, 2011; further: on the % scale 0 is the no-effect control and ±100 the full control effect; nearly all actives have a fitted effect of over 75% in size
# Target sequence (Q96KQ7 913-1193 limits assumed): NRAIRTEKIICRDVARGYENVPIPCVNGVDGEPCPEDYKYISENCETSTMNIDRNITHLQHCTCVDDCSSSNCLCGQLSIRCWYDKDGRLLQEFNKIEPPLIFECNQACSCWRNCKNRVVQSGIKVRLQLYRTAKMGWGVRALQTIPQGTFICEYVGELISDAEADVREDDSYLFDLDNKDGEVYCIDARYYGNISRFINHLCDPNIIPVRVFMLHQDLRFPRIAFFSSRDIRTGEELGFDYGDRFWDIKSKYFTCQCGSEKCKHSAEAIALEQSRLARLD
#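 Methyltransferase reactions run at room temperature for 2 h (20 nM enzyme, 500 nM biotin-H3K9 peptide, 20 uM SAM) after a 15 min compound preincubation; product detected by AlphaScreen beads and anti-H3K9me1 antibody.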
# HP1b binding inh = HTS for Inhibitors of HP1-beta Chromodomain Interactions with Methylated Histone Tails; actives 0.56% (n = 390,000); Potency, µM (titrated, usually from 114 µM), for inactives: top-dose activity change, negative = inhibition, hits mostly inhibitors; AlphaScreen HP1-beta / biotin-H3K9me3 peptide binding; further: nearly all actives have a fitted effect of over 70% in size
# Target sequence (P83916 whole entry, looked up): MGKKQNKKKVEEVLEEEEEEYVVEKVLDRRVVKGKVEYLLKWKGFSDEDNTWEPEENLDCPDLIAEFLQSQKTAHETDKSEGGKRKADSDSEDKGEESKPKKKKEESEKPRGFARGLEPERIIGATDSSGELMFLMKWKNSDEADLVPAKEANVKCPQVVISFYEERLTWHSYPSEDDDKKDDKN
#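 Compound inhibition of the preformed complex between 50 nM HP1-beta and 50 nM biotinylated H3K9me3 peptide was read by AlphaScreen. Buffer was PBS pH 7.4 with 0.01% Tween-20. Incubations ran 30 min at room temperature, with 10 ug/mL donor/acceptor beads.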
# PLK1 PBD inh = qHTS for Inhibitors of PLK1-PDB (polo-like kinase 1 - polo-box domain): Primary Screen | Serine/threonine-protein kinase PLK1 (Homo sapiens), P53350 | Plk1 PBD binding of FITC phosphopeptide, fluorescence polarization | Potency, µM, for inactives: max response, negative = inhibition, hits mostly inhibitors | actives 2.8% (n = 360,000) | AID 720504, 2013; further: series mostly up to about 57 µM; on the % scale 0 is the no-effect control and ±100 the full control effect; nearly all actives have a fitted effect of over 65% in size
# Sfp inh = qHTS Assay for Inhibitors of Bacillus subtilis Sfp phosphopantetheinyl transferase (PPTase) | 4'-phosphopantetheinyl transferase ffp (Bacillus subtilis), Q9F4F7 | Biochemical Sfp PPTase activity, qHTS | Potency, µM, for inactives: largest response in the series, negative = inhibition, most hits filed as inhibitors | actives 3.5% (n = 310,000) | AID 1490, 2009;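 further: the enzyme is Sfp with the accession as filed and its product quenches rhodamine fluorescence; 0% = enzyme reaction without inhibitor and -100% = no enzyme wells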
#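 Compounds were incubated with enzyme (final 15 nM) for 15 min at room temperature before substrate addition started the reaction. Fluorescence at 525 nm excitation, 598 nm emission was recorded immediately and after 30 minutes.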
# JMJD2A Tudor inh = qHTS Assay for Inhibitors of JMJD2A-Tudor Domain; AID 504339, 2011; actives 4.4% (n = 390,000); Potency, µM (titrated, usually from 114 µM), inactives show at the highest dose activity change, negative = inhibition, hits mostly inhibitors; Lysine-specific demethylase 4A (Homo sapiens), O75164; AlphaScreen JMJD2A-Tudor / H3K4me3 peptide binding; further: on the % scale 0 is the no-effect control and ±100 the full control effect; nearly all actives have a fitted effect of over 50% in size
# BAZ2B inh = qHTS Assay for Inhibitors of BAZ2B; Bromodomain adjacent to zinc finger domain protein 2B (Homo sapiens), Q9UIF8; AlphaScreen BAZ2B-H3K14Ac peptide displacement; Potency, µM (series often up to 114 µM), for the others: at the top dose activity change, negative = inhibition, actives largely listed as inhibitors; actives 4.4% (n = 360,000); further: on the % scale 0 is the no-effect control and ±100 the full control effect; nearly all actives have a fitted effect of over 60% in size
#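 Multi-concentration screen (max 110 uM) measuring displacement of acetylated histone H3 peptide from BAZ2B by AlphaScreen, using 50 nM protein, 50 nM peptide and 10 ug/mL streptavidin donor plus Ni-chelate acceptor beads.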
# * marks the source's active call; other numbers are inactive results; ? = inconclusive; . = not tested or not shown; [ ] = dose if it differs, or a comment. The call rests on the fitted dose curve; in most records, active means well fitted curve in the direction sought with a large enough effect; inconclusive means small, poorly fitted or top-dose-only effect, or another doubt; inactive means no such curve, though single readings can be large; an effect the other way counts as inactive or inconclusive. Potency means the concentration at half of the fitted maximal effect.
SMILES,G9a inh,HP1b binding inh,PLK1 PBD inh,Sfp inh,JMJD2A Tudor inh,BAZ2B inh
O=C1C(=O)N(O)C2CCCCC2N1O (stereo not given),7.9µM*,21%,0%,-18%,?,?
COC(Cc1n[nH]c(=S)n1-c1ccc(Cl)cc1)OC,?,17%,-10%,25%,14µM*,4%
S=c1[nH]nc(CN2CCCC2)n1Cc1ccccc1,50µM*,11%,-20%,16%,3.5µM*,-4%
CCCC1CC(C)(/C(C)=N\NC(N)=S)OC1=O (stereo not given),14%[0.501 µM],44%,2%,-26%,-1%,5%
CCOC(=O)c1c(Nc2ccc(C)cc2)nnc(-c2ccccc2)c1-c1ccccc1,2.2µM*,-18%,.,.,?,?
Cc1ccc(CNCC(=O)Nc2cccc(S(=O)(=O)NC3=NCCCCC3)c2)cc1,40µM*,?,1%,-13%,7.9µM*,?
Cc1ccc(C2Nc3cccc4cccc(c34)N2)s1,13µM*,?,?,?,?,?
CC(=O)Nc1ccc(S(=O)(=O)NCCC(=O)NCCOc2ccccc2)cc1,20%[2.33 µM],20%,-10%,.,-20%,7%
COc1ccc(N2CCN(C(=O)CN3C(=O)NC4(CCCc5ccccc54)C3=O)CC2)cc1 (stereo not given),40µM*,-12%,-3%,.,-30%,10%
Cc1cc(C)nc(NS(=O)(=O)c2ccc(NC(=S)NC(=O)c3cccnc3)cc2)n1,50µM*,-2%,-24%,40µM*,-16%,-17%
COc1ccc(N2CCN(C(=O)c3ccc(CS(=O)(=O)c4ccc(OC)cc4)o3)CC2)cc1,40µM*,0%,-12%,3%,-26%,?
O=C1C(=O)N(c2ccccn2)C(c2ccc(Br)cc2)/C1=C(/O)c1ccc(Br)cc1 (stereo not given),45µM*,-7%,0%,15%,-40%,-34%
CC(C)(C)OC(=O)N1CC2(CCCCC2)CC1Cc1ccc(C(F)(F)F)cc1 (stereo not given),.,.,-10%,.,.,.
CCc1nc2ccc(C(=O)NC3CCC(C)CC3)cc2nc1CC (stereo not given),4%,24%,30µM*,4%,?,-3%[57.1 µM]
CCN1CCCC1CNC(=O)c1cc(N)ccc1OC (stereo not given),.,?,2%,.,0.79µM*,.
CCCCn1c(SCc2ccc(C(=O)OC)o2)nc2cc(S(N)(=O)=O)ccc21,4%[59 µM],14%,1%,56µM*,-24%,-2%
CCOC(=O)c1sc2nc(CN3CCCCC3)nc(Cl)c2c1C,50µM*,27%,-1%,-3%,-8%,-32%
Cc1ccc(S(=O)OCC(=O)Nc2cc(Cl)ccc2N2CCOCC2)cc1 (stereo not given),11%,19%,17µM*,9%,?,-3%
COC(=O)C1=NN(C(C)=O)C2(CC(=O)N(c3cccc(C)c3)C2=O)C1 (stereo not given),-5%[59 µM],2%,-9%,-16%,-7%,7%
N#CCCn1cc(/C=N/O)c(-c2ccc(-c3ccccc3)cc2)n1,-9%[59 µM],13%,-8%,0%,-9%,-1%
CC[C@H](C)C1NC(=O)[C@H](CC(=O)O)NC(=O)c2cc([N+](=O)[O-])cc(I)c2NCCC(C(N)=O)NC1=O (stereo not given in full),?,25%,-8%,21%,-20%,-32%
CCc1cccc2c(C(=S)N3CCCC3)c[nH]c12,-2%[12.7 µM],25%,-14%,-2%,-30%,-16%
O=C(CSc1nccc(=O)[nH]1)NCc1ccc2c(c1)OCO2,?,25%,-7%,1%,-20%,-9%
CCOC(=O)c1c(C2COc3ccccc3O2)csc1NC(=O)c1ccco1 (stereo not given),1.6µM*,18µM*,2.5µM*,?,32µM*,?
O=C(Nc1ccccc1)/C(=C/c1ccc([N+](=O)[O-])cc1)NC(=O)c1ccco1,18µM*,19%,-5%,-3%,1%,-23%
SMILES,G9a inh,HP1b binding inh,PLK1 PBD inh,Sfp inh,JMJD2A Tudor inh,BAZ2B inh
Cc1ccc(S(=O)(=O)N2CCc3ccccc3C2CC(=O)O)cc1 (stereo not given),79µM*,40%,-2%,1%,1%,-16%
Cn1c(=O)c(C(N)=S)cn(-c2ccccc2)c1=O,?,43%,0%,16%,5%,-1%
CCOC(=O)c1ccc2c(c1)n(CC)c(/C=C/Nc1ccccc1)[n+]2CC,8%[0.501 µM],41%,2%,0%,-17%,-34%
CN(C)c1ccc(-c2cc[nH]c(=O)c2N)cc1,.,.,.,.,20µM*,.
C#CCOCCOCCOCCNc1nc(N2CCN(C(=O)[C@H](CCCCN)n3cc(CN)nn3)CC2)nc(N2CCN(C(=O)[C@H](CCC(=O)O)n3cc(CN)nn3)CC2)n1,.,37%,0%,.,?,.
C=CC(=O)Nc1cccc(Oc2ncnc3[nH]cc(-c4cnc5ccccc5c4)c23)c1,.,22%,-16%,.,-11%,.
COc1ccc(C(=O)C[n+]2cccc(C(N)=O)c2)cc1,?,26%,-11%,22%,-6%,3%
CCn1nnnc1SCC(=O)Nc1cc(OC)cc(OC)c1,8%,-18%,3.4µM*,1%,?,14%
Cc1ccc(OCCCCn2nnc3sc4c(c3c2=O)CCC(C)C4)cc1 (stereo not given),?,70%,.,.,-21%,?
O=C(Cn1cc2c(n1)CCCC2)Nc1ccccc1Cl,3%[59 µM],8%,24µM*,11%,-30%,1%
CC1Cc2cc(S(=O)(=O)N3CCC(C(=O)N(C)Cc4ccccc4)CC3)ccc2N1C(=O)C1CC1 (stereo not given),-7%[59 µM],55%,-18%,12%,-33%,-17%
COC(=O)[C@@H]1C[C@@H]2CC[C@@H](O)C[C@@H]2N1Cc1ccc(N2CCOCC2)cc1,.,.,.,-7%,.,.
COc1ccc(-n2c(=O)c(CCc3ccccc3)nc3cnc(N4CCN(C)CC4)nc32)cc1,8%[0.501 µM],.,.,-2%,.,.
COc1ccc(C2(C)NC(=O)N(CC(=O)NC3CCCC3)C2=O)cc1OC (stereo not given),-1%[12.7 µM],51%,-3%,.,-9%,15%
Cc1oc(C(C)(C)C)cc1C(=O)Nc1ccc(N2CCOCC2)cc1,45µM*,-10%,0%,0%,-17%,-25%
Cc1cnc(CNC(=O)c2ccc3nc([C@@H]4O[C@H](CO)[C@H](O)[C@H](O)[C@H]4O)[nH]c3c2)cn1,.,.,-2%,.,.,.
O=C(COC(=O)c1ccc(O)cc1)Nc1ccc(S(=O)(=O)N2CCOCC2)cc1,.,24%,1%,.,-11%,.
COc1cccc(-n2c(SCC(=O)Nc3cc(C)ccc3C)nc3c(oc4ccccc43)c2=O)c1,-4%[59 µM],7%,.,.,-23%,4%
COc1nccnc1NS(=O)(=O)c1ccc(NC(=S)NC(=O)/C=C/c2ccccc2)cc1,?,-7%,30µM*,-11%,79µM*,-13%
